Source: PubChem (National Center for Advancing Translational Sciences (NCATS))
This excerpt belongs to a sample that is enriched for hits.
KDM4E inh = blocks human JMJD2E demethylase activity; B2RXH2; JMJD2E catalytic domain, FDH-coupled NADH fluorescence (FDH is formaldehyde dehydrogenase); Potency, µM (highest dose often 57.1 µM), most hits filed as inhibitors; 230,000 compounds, 1.6% hits; AID 2147; active means well fitted inhibition curve with a large enough effect, not every such curve was filed as active; inconclusive means small, poorly fitted or top-dose-only effect, or another doubt; inactive means no such curve, though single readings can be large or run the other way; further: nearly all actives have a fitted effect of over 50% in size
Target sequence (B2RXH2 1-337 limits assumed): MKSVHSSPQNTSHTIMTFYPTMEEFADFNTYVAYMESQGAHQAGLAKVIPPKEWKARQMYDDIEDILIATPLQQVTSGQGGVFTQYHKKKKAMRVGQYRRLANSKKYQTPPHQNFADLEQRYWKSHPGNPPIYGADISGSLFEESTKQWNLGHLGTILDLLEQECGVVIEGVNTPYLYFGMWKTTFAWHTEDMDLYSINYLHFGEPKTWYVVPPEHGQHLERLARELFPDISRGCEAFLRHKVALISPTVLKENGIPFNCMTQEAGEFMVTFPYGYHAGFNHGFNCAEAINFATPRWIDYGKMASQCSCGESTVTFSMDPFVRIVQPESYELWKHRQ
GALK inh = inhibitors of human galactokinase; AID 1868; Potency, µM (doses to about 57.5 µM), most hits filed as inhibitors; 270,000 compounds, 0.007% hits; Purified GALK, Kinase-Glo residual ATP luminescence
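Quantitative HTS: GALK 5 nM, ATP 35 uM, galactose 100 uM, 1 h room temperature, then luciferase-based ATP detection.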
CtBP-E1A inh = inhibitors of CtBP/E1A interaction. AlphaScreen GST-E1A/His-CtBP binding, 1536-well; stronger effect = lower value. activity change, % (concentration not given with the values). 340,000 compounds, 0.49% hits; in the data active means activity change below about -65%; inconclusive means mostly about -30% to -63%
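Homogeneous bead-based format: GST-tagged E1A captured on glutathione donor beads, His-tagged CtBP on nickel acceptor beads; compounds precede bead addition by 2 h at 37 °C.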
Six1-Eya2 blk = Six1/Eya2 interaction inhibition; AID 651725; AlphaScreen GST-Six1/His-Eya2 binding, biochemical; stronger effect = lower value; Q15475+O00167; activity change, % (no concentration beside the values); 360,000 compounds, 0.56% hits; in the data active means activity change below about -65%; inconclusive means mostly about -30% to -63%
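Six1/Eya2 binding was read as AlphaScreen signal after compounds were pinned into GST-Six1 plus His-tagged Eya2 (5X stock 250/500 nM) in pH 8.0 Tris/NaCl/TCEP buffer, beads added, then incubated 1 h, 37 C, dark.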
Anesthetic bind = binds horse apoferritin like a general anesthetic; AID 485281; 350,000 compounds, 0.074% hits; Potency, µM (titrated, usually from 77.5 µM), actives largely listed as inhibitors; apoferritin/1-aminoanthracene competitive binding, fluorescence; further: nearly all actives have a fitted effect of over 20% in size
Target sequence (P02791 2-175 limits assumed): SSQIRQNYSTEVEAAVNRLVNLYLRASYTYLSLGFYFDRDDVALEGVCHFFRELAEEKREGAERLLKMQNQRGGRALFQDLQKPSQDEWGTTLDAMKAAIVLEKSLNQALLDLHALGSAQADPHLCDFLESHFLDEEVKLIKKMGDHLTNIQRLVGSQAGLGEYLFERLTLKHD
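10 uM apoferritin + 50% sat. 1-AMA, PBS; cpd 10 min RT; Ex380/Em535 endpoint; normalized to free probe vs complex; 4-param Hill fit; propofol titration as pos. ctrl.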
Eya2 inh = blocks the phosphatase activity of human Eya2 | 330,000 compounds, 0.006% hits | recombinant Eya2, OMFP fluorescence dephosphorylation (OMFP is methylfluorescein phosphate) | AID 488837 | Potency, µM (series often up to 76.9 µM), usual class: inhibitors | O00167
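Eya2 protein (added as 0.2 uM solution) was preincubated with compound for 10 min at ambient temperature in 50 mM HEPES pH 7.5, 50 mM NaCl, 5 uM MgCl2, 0.05% BSA, 1 mM DTT. OMFP (added at 50 uM) then reacted 10 min; fluorescence read at 485/525 nm.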
A number is an active result; i = inactive; ? = inconclusive; nt = no result given; ! = a repeat was not active; [ ] = another dose, or the depositor's remark. Unless noted, the call rests on the fitted dose curve; in most records, active means well fitted curve in the direction sought with a large enough effect; inconclusive means small, poorly fitted or top-dose-only effect, or another doubt; inactive means no such curve, though single readings can be large; an effect the other way counts as inactive or inconclusive.

SMILES	KDM4E inh	GALK inh	CtBP-E1A inh	Six1-Eya2 blk	Anesthetic bind	Eya2 inh
O=C(Oc1c(CN2CCOCC2)cc(Cl)c2cccnc12)c1ccc(F)cc1	i	i	-92	-91	i	i
CC(C)c1ccc(NC(=O)C2CC2c2ccccc2)cc1 (stereo not given)	nt	i	i	i	35.5µM	i
COc1cc(/C=C2\COC/C(=C\c3ccc(O)c(OC)c3)C2=O)ccc1O	i	nt	i	i	i	i
Cc1cccc(N2CCN(C(=O)Cc3c(C(=O)O)c(C)cn3C)CC2)c1C	nt	nt	nt	nt	i	nt
O=C(CC(NCc1ccccn1)C(=O)O)Nc1ccccc1Cl (stereo not given)	i	i	-89	-91	i	i
Cc1[nH]n(-c2ccccc2)c(=O)c1/C=N/NC(=O)c1cccc(F)c1	nt	i	nt	-92.3	i	i
CCOc1ccc(NC(c2ccccn2)c2oc(CO)cc(=O)c2O)cc1 (stereo not given)	22.4µM	i	i	i	i	i
CC1CC2OC2/C=C\C=C/C(=O)Cc2c(Cl)c(O)cc(O)c2C(=O)O1 (stereo not given)	nt	nt	nt	nt	i	nt
C(=N\NC1=Nc2cccc3cccc1c23)/c1ccccn1	?	i	nt	?	?	i
CO[C@@H]1COC(=O)C/C=C\[C@H](C)[C@H](OC)COC(=O)[C@H](C)NC(=O)C/C=C\[C@H]1C	nt	nt	nt	nt	i[15.3 µM]	nt
COc1cc(C2NC(=O)NC(C)=C2C(=O)OCc2ccccc2)ccc1O (stereo not given)	i	i	i	i	i	i
c1ccc(OCc2nnc3n2N=C(c2ccccc2)CS3)cc1	?	i	i	i	?	i
O=C(COc1ccccc1-c1nc(-c2ccccc2)no1)Nc1ccc([N+](=O)[O-])cc1	nt	nt	nt	nt	i	nt
Cc1cc(NC(=O)CSc2nnc(CNC(=O)c3ccc(C(C)(C)C)cc3)o2)no1	nt	i	?	-75.6	i	i
Oc1ccc(/C=N/Nc2cccc3cccnc23)c(O)c1	i	i	i	i	i	i
Cc1nc(N/N=C/c2ccc(O)cc2O)cc(N2CCOCC2)n1	nt	i	-93.4	-78.7	i	i
Cc1cccc(NC(=O)CSc2ccc(-c3ccccn3)nn2)c1C	?	i	-75	-87	i	i
COCCCNC(=O)C(C#N)c1nc2ccccc2nc1N1CCN(Cc2ccccc2)CC1 (stereo not given)	?	i	i	i	i	i
O=C(Nc1ccc2c(c1)N(C1CCCC1)C(=O)c1ccccc1S2)c1ccccc1	nt	nt	nt	nt	i	nt
O=c1oc2ccccc2nc1/C=C(O)/C=C\c1ccccc1	20µM	i	i	i	i	i
Cc1occc(=O)c1O	15.8µM	i	i	i	i	i
COc1ccc(-c2noc(CCC(=O)NCCc3ccccc3)n2)cc1	nt	i	i	i	i	i
O=C(Cn1nc(-c2ccccc2)ccc1=O)NCc1ccc(F)cc1Cl	nt	nt	nt	nt	11.2µM	nt
CC(=O)NC(c1ccc2ccccc2c1)c1ccc2cccnc2c1O (stereo not given)	nt	i	-65.9	-88.8	i	i
COc1ccc(NC(=O)CCCn2c(=O)c3cccn3c3ccccc32)c(OC)c1	nt	nt	nt	nt	i	nt
SMILES	KDM4E inh	GALK inh	CtBP-E1A inh	Six1-Eya2 blk	Anesthetic bind	Eya2 inh
O=C(Cc1ccc(Cl)cc1)Nc1ccc(N2CCCC2)cc1	i	i	i	i	i	i
COC(=O)c1ccc(NC(=O)CC2C(=O)N(c3cccc(C)c3)C(=O)N2Cc2ccco2)cc1 (stereo not given)	nt	nt	nt	nt	i	nt
CC(=O)N1CCCc2cc(S(=O)(=O)N3CCCC(C(=O)N4CCN(c5ccccc5F)CC4)C3)ccc21 (stereo not given)	nt	nt	nt	nt	i	nt
C[C@@H]1Cc2c(O)c(O)cc(O)c2C(=O)O1	2µM	i	i	i	i	i
CCOC(=O)[C@H]1[C@H]2COc3ccc(Br)cc3[C@H]2N2C(=O)CN(Cc3ccc(Cl)cc3)C(=O)[C@@]12C	nt	nt	i	i	nt	nt
Cc1ccc(C(=O)NC(=S)/C=C2\N(C)c3ccccc3C2(C)C)cc1	i	i	-81.1	-75.4	i	i
Cc1cccc(Nc2nnc(-c3ccc(C)c(S(=O)(=O)NCC4CCCO4)c3)c3ccccc23)c1 (stereo not given)	nt	nt	nt	nt	i	nt
Cc1cccc(N=Nc2c(C)c(C#N)c(O)[nH]c2=O)c1	i	i	i	i	i	i
CC(C)(C)c1ccc(O)c(N=Cc2cc(Br)ccc2O)c1	28µM	i	nt	i	?	i
Cc1cc(C(=O)N/N=C/c2cc(N=Nc3ccccc3)ccc2O)n[nH]1	5.01µM	i	i	-90.4	i	i
CN1CCc2c(sc3ncn4nc(-c5ccccc5O)nc4c23)C1	22.4µM	i	nt	nt	i	i
Cc1ccc(Nc2nnc(SCC(=O)NCC3CCCO3)s2)cc1C (stereo not given)	nt	nt	-77.5	-68.2	nt	i
Cc1cc(O)c(C=O)c2c1C(=O)Oc1c(CO)c(O)c3c(c1O2)C(O)OC3=O (stereo not given)	20µM	i	i	-80	?	i
Oc1ccc(/C=N/Nc2ncnc3c2ncn3Cc2ccccc2)cc1O	10µM	i	?	?	i	i
COc1cccc(/C=N/NC(=O)c2ccoc2C)c1O	14µM	i	-92	-74	i	i
CC1=NOC(=O)/C1=C/c1ccc(O)cc1	28.2µM	i	i	i	i	i
CCOC(=O)c1cc(S(=O)(=O)NCc2ccc(C)cc2)[nH]n1	nt	nt	nt	nt	i	nt
COc1ccc2nc(/N=C/c3c(C)[nH]n(-c4ccc(C)cc4)c3=O)sc2c1	i	i	?	-75.6	i	i
COc1cc(N=c2oc3c(C)ncc(CO)c3cc2C(N)=O)cc(OC)c1OC	i	i	i	-79	i	i
CCCCC#Cc1ccccc1CC(=O)Nc1ccccc1	?	nt	i	i	i	i
NC(=O)c1cc[n+](CC2=C(C(=O)O)N3C(=O)[C@@H](NC(=O)[C@H](c4ccccc4)S(=O)(=O)[O-])[C@@H]3SC2)cc1	i	nt	nt	nt	i	nt
CC1(C)CC(=O)c2cc(C(=O)O)c(=O)n(-c3ccccc3)c2C1	i	i	i	-87	i	i
COc1ccc(N2C=C3C(=O)C(C)(OC(=O)CCc4ccccc4)C(=O)C=C3C=C2c2ccc(C#N)cc2)cc1 (stereo not given)	20µM!	i	i	i	i	i
CCOC(=O)OCC1OC(C#CC(C)(C)C)C=CC1OC(=O)OCC (stereo not given)	nt	nt	nt	nt	i[15.3 µM]	nt
COc1cc2[nH]c(=S)nc(NC3CCCCCC3)c2cc1OC	i	i	-67	-71	i	i
Cc1cccc(NC(c2cccc(Cl)c2)c2ccc3cccnc3c2O)n1 (stereo not given)	nt	nt	nt	nt	i	nt
CCOC(=O)C1=C(C)N=C2SCCC(=O)N2C1c1ccc(C(=O)OC)cc1 (stereo not given)	i	i	i	i	i	i
O=C(CNC(=O)c1ccc2c(c1)OCO2)N/N=C(Br)/C=C/c1ccccc1	i	i	i	i	7.1µM	i
CCOc1ccc(NC(=O)C(c2ccccn2)N(C(=O)CCl)c2ccc(OC)cc2)cc1 (stereo not given)	i	i	i	i	i	i
O=C(O)c1cc(O)c2c(c1)[C@@H]([C@H]1c3cc(C(=O)O)cc(O)c3C(=O)c3c(O[C@@H]4O[C@H](CO)[C@@H](O)[C@H](O)[C@H]4O)cccc31)c1cccc(O[C@@H]3O[C@H](CO)[C@@H](O)[C@H](O)[C@H]3O)c1C2=O	nt	nt	i	?	nt	?
